# Measurements reported in PubChem BioAssay.
# Calls of active or inactive are those of the source.
# What was measured:
# [1] = system: Plasmodium falciparum Sir2 (PF13_0152, Sir2A); assay: Plasmodium falciparum Sir2A binding compounds – biochemical, small-molecule microarray, 635 nm fluorescence, primary screen (AID 1098); settings: fluorescence 635 nm, higher = more signal;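 also: score merges spot fluorescence intensity with its signal-to-noise ratio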
# [2] = probe aDKK1 binding to arrayed compounds – biochemical, biotinylated probe, 635/667 nm fluorescence, primary screen (AID 1099); settings: small-molecule microarray, higher = more signal;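 also: score merges 667nm spot fluorescence with signal to noise across triplicate slides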
# [3] = probe aCHRDL2 binding to arrayed compounds – biochemical, biotinylated probe, 635/667 nm fluorescence, primary screen (AID 1100); settings: small-molecule microarray, higher = more signal
# [4] = change in splice reporter luminescence, either direction, cell-based, HEK293, spliceosome inhibition project, primary screen (AID 1101); settings: HEK293 splicing luciferase reporter, 24 h, higher = more signal, called active from +8 up or from −8 down;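 also: HEK293 cells carrying a splicing-competent luciferase reporter gene; test concentration not given here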
# [5] = target: Fibroblast growth factor 10 (Homo sapiens) (UniProt O15520); assay: compounds binding fibroblast growth factor 10 – biochemical, small-molecule microarray, 635 nm fluorescence, primary screen (AID 1102); settings: FGF10 binding, fluorescence 635 nm, higher = more signal
# Fibroblast growth factor 10 (Homo sapiens), sequence (O15520 whole entry, looked up): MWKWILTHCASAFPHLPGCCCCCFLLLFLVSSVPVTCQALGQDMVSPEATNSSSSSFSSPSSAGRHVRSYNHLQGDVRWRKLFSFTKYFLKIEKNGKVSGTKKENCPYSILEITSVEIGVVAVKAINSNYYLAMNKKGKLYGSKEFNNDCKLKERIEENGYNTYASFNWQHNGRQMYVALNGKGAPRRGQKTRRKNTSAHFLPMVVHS
# [6] = system: glycogen synthase kinase-3 (GSK3A per assay name; protocol says GSK3B); assay: compounds binding glycogen synthase kinase-3 – biochemical, small-molecule microarray, 635 nm fluorescence, GSK3A, primary screen (AID 1103); settings: fluorescence 635 nm, higher = more signal; also: the record names both GSK3A and GSK3B
# [7] = target: Epidermal growth factor receptor (Homo sapiens) (UniProt P00533); assay: compounds binding epidermal growth factor receptor – biochemical, small-molecule microarray, 635 nm fluorescence, primary screen (AID 1104); settings: EGFR binding, higher = more signal;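 also: score merges 667 nm emission intensity with spot signal to noise over triplicate slides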
# Epidermal growth factor receptor (Homo sapiens), sequence (P00533 whole entry, looked up): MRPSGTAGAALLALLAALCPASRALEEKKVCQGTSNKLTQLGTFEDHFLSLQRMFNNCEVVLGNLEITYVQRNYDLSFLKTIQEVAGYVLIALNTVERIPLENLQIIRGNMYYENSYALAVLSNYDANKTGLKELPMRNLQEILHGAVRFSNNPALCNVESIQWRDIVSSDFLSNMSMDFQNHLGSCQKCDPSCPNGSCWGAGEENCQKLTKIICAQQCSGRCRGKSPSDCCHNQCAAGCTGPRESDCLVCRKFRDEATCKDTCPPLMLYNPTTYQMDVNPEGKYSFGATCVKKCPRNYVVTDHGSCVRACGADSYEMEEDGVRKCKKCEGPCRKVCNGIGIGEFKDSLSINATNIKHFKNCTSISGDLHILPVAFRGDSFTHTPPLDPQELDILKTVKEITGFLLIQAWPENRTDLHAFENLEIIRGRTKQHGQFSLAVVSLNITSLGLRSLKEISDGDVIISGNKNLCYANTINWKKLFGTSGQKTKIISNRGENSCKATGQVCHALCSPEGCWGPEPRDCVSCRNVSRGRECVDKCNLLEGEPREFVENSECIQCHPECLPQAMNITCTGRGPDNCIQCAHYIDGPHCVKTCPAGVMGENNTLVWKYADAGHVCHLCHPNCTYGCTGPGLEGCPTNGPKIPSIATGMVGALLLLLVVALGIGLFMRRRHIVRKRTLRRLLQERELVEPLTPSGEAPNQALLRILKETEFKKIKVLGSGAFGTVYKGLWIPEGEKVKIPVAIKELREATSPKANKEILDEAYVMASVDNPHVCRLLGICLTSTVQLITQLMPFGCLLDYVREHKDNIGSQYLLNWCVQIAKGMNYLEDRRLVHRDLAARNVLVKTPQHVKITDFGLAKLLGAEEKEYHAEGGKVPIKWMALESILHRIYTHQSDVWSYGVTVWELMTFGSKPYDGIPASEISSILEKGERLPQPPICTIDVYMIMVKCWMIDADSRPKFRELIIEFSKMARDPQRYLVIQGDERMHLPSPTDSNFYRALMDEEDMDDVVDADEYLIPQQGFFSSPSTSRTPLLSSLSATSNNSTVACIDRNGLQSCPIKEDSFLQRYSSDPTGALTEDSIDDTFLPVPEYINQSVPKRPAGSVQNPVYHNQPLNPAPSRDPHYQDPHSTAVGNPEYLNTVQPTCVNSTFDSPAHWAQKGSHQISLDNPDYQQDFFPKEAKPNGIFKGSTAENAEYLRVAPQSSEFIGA
# [8] = target: Follistatin-related protein 3 (Homo sapiens) (UniProt O95633); assay: compounds binding follistatin-related protein 3 – biochemical, small-molecule microarray, 635 nm fluorescence, primary screen (AID 1105); settings: FSTL3 binding, higher = more signal;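 also: score merges emission near 667 nm and signal to noise per printed spot across three slides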
# Follistatin-related protein 3 (Homo sapiens), sequence (O95633 whole entry, looked up): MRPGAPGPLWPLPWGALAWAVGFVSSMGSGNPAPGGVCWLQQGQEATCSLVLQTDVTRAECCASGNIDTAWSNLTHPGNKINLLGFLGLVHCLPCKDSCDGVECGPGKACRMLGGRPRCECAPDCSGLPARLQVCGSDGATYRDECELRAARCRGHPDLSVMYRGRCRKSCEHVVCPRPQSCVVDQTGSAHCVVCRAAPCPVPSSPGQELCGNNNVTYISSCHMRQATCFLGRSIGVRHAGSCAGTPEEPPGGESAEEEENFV
# [9] = target: Dickkopf-related protein 1 (Homo sapiens) (UniProt O94907); assay: small molecules binding DKK1 protein – biochemical, small-molecule microarray, 635 nm fluorescence scan, primary screen (AID 1106); settings: higher = more signal;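 also: score merges emission near 667 nm with signal to noise over three replicate slides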
# Dickkopf-related protein 1 (Homo sapiens), sequence (O94907 whole entry, looked up): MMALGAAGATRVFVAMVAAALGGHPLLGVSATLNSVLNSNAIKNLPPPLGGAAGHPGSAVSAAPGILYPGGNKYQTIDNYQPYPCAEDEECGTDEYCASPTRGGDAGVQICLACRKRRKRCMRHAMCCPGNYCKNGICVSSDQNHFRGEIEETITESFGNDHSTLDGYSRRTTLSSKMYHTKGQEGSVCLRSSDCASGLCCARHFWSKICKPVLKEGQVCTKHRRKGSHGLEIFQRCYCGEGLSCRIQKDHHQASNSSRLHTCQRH
# [10] = system: Inhibin beta A chain (activin A); assay: small molecules binding activin A – biochemical, small-molecule microarray, 635 nm fluorescence scan, primary screen (AID 1107); settings: INHBA, higher = more signal;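 also: mouse activin A protein probed at 4.33 µg/mL on printed slides; score merges bound-protein fluorescence near 667 nm with spot signal-to-noise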
# [11] = system: Human papillomavirus type 1a protein E7 (residues 44-93); assay: small molecules binding HPV E7 44-93 – biochemical, small-molecule microarray, residues 44-93, 635 nm fluorescence, primary screen (AID 1108); settings: fluorescence 635 nm, higher = more signal;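 also: E7 fragment applied at 1 µg/mL in TBST for 1 h at 4 C; score combines spot fluorescence with its signal to noise ratio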
# [12] = hepatitis C replication reporter changes, two-sided – Huh7 cells, luciferase reporter, HCV replication inhibitor project, primary screen (AID 1109); settings: Huh7 HCV replicon luciferase reporter, 48 h; higher = more signal;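 also: huh7 hepatoma cells harbouring a luciferase neomycin HCV replicon reporter; luciferase luminescence as measure of HCV replicon replication; test concentration not given here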
# [13] = target: Left-right determination factor 2 (Homo sapiens) (UniProt O00292); assay: small molecules binding LEFTY2 protein – biochemical, small-molecule microarray, 635 nm fluorescence scan, primary screen (AID 1110); settings: higher = more signal
# Left-right determination factor 2 (Homo sapiens), sequence (O00292 whole entry, looked up): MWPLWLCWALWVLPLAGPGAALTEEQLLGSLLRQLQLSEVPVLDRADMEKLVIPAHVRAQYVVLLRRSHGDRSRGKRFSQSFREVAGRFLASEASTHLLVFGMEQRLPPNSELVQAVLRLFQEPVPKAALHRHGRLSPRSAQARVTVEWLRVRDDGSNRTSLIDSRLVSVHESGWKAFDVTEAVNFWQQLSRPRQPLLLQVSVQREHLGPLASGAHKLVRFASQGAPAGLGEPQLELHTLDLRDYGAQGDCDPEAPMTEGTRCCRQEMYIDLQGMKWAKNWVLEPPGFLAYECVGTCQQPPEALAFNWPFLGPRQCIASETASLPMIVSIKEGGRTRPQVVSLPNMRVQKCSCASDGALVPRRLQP
# [14] = target: Calmodulin-1 (Homo sapiens) (UniProt P0DP23); assay: small molecules binding calmodulin-1 with EGTA – biochemical, small-molecule microarray, Cy5-labelled CALM1, profiling panel (AID 1111); settings: Cy5-CALM1 binding fluorescence, higher = more signal;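 also: labelled calmodulin applied in Tris saline Tween buffer holding calcium plus EGTA and DTT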
# [15] = target: Calmodulin-1 (Homo sapiens) (UniProt P0DP23); assay: small molecules binding Ca-loaded calmodulin-1 – biochemical, small-molecule microarray, Cy5-labelled CALM1, plus calcium, artefact control for SMM control-protein annotation, profiling panel (AID 1112); settings: Cy5-CALM1 binding fluorescence, higher = more signal;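 also: score merges spot fluorescence with signal to noise from triplicate slides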
# [16] = probe aWnt5a binding to arrayed compounds – biochemical, biotinylated probe, 635/667 nm fluorescence, primary screen (AID 1113); settings: small-molecule microarray, higher = more signal;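 also: score merges 667 nm fluorescence intensity with signal-to-noise per printed feature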
# [17] = probe aShh binding to arrayed compounds – biochemical, biotinylated probe, 635/667 nm fluorescence, primary screen (AID 1114); settings: small-molecule microarray, higher = more signal;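 also: probe is biotin-labelled aShh protein from a stem cell growth factor screen; measures binding of labelled protein to compounds printed on the slide; score merges feature fluorescence at 667 nm with signal-to-noise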
# [18] = probe aNog binding to arrayed compounds – biochemical, biotinylated probe, 635/667 nm fluorescence, primary screen (AID 1115); settings: small-molecule microarray, higher = more signal;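 also: probe is biotinylated aNog protein used at 0.15 µg/mL for 1 h at 4 C; z-score combines 667 nm fluorescence of each spot with its signal to noise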
# [19] = target: Torsin-1A-interacting protein 1 (Homo sapiens) (UniProt Q5JTV8); assay: compound microarray binding of lysate hLAP1 – cell lysate, small-molecule microarray, COS7 lysate, 635/667 nm fluorescence, primary screen (AID 1116); settings: 635 nm fluorescence, higher = more signal
# Torsin-1A-interacting protein 1 (Homo sapiens), sequence (Q5JTV8 whole entry, looked up): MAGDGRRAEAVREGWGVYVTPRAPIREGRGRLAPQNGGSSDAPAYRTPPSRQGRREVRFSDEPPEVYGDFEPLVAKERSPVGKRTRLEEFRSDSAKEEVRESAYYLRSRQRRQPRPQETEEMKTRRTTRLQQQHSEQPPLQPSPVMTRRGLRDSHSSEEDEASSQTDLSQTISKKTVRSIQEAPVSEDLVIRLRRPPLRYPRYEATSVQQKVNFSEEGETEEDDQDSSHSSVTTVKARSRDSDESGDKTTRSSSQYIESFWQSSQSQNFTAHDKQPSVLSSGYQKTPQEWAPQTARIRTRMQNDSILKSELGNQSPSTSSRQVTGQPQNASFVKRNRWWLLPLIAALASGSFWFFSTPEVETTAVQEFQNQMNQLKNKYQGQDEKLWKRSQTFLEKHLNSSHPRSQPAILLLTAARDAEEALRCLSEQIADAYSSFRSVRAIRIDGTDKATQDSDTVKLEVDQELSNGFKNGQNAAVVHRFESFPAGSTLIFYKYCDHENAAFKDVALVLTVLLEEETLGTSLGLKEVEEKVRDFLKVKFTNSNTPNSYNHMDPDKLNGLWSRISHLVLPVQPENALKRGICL
# [20] = target: Alpha-bungarotoxin (Bungarus multicinctus) (UniProt P60615); assay: compounds binding labelled alpha-BTX control protein – biochemical, small-molecule microarray, Alexa647 label, 635/667 nm fluorescence, artefact control for SMM control protein annotation, profiling panel (AID 1117); settings: alpha-BTX-A647 binding fluorescence, higher = more signal
# Alpha-bungarotoxin (Bungarus multicinctus), sequence (P60615 whole entry, looked up): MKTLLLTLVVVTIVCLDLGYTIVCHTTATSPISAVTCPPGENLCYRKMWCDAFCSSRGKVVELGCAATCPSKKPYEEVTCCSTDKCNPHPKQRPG
Structure (SMILES),composite z-score [1],composite z-score [2],composite z-score [3],z-score [4],composite z-score [5],composite z-score [6],composite z-score [7],composite z-score [8],composite z-score [9],composite z-score [10],composite z-score [11],z-score [12],composite z-score [13],composite z-score [14],composite z-score [15],composite z-score [16],composite z-score [17],composite z-score [18],composite z-score [19],composite z-score [20]
Cc1ccc(N2C(=O)c3ccccc3[C@@H](C(=O)NCC(C)C)[C@@H]2c2ccc(CO)cc2)nc1,1.48,-0.244,0.544,0.337 (inactive),-0.617,-0.813,-1.26,-1.19,-0.52,0.244,-0.369,-0.216,-1.31,-0.617,-0.259,-0.176,-0.0709,-0.518,0.219,-0.688
Cc1ccc(C(C)CC(O)C2C=CC3C(=O)NC(=O)C3N2Nc2ccccn2)o1 (stereo not given),1.22,0.182,-0.0866,0.802 (inactive),0.228,0.309,0.401,0.506,0.906,1.25,0.0598,-0.146,0.479,-0.409,-0.743,-0.1,-0.0626,-0.0863,0.773,-0.0054
Cc1ccc(S[C@]2(C(=O)NCC(C)C)CC(=O)N(Cc3ccccc3)[C@@H]2c2ccc(CO)cc2)cc1,0.959,-0.0941,1.09,0.00364 (inactive),-0.514,-0.919,-1.14,-0.979,-1.06,-0.417,0.725,-1.99,-1.83,-0.624,-0.249,-0.141,-0.0904,0.596,0.769,0.147
O=C1O[C@H](c2ccccc2)[C@H](c2ccccc2)N2[C@H]1[C@@H](C(=O)N1CCCCCCC1)[C@]1(C(=O)Nc3ccc(C#CC4=CCCCC4)cc31)[C@H]2c1ccc(O)cc1,2.14,3.14,1.72,-0.944 (inactive),1.67,1.5,2.04,1.69,2.71,2.04,1.54,-2.29,1.78,3.22,2.02,1.68,3.35,3.53,5.98,5.18
O=C1OCC=C[C@H]2OC34C=CCN(c5ccc6ccccc6c5)C(=O)[C@H]3N(CCO)C(=O)[C@@H]4[C@@H]12 (stereo not given in full),1.07,0.134,0.947,-0.461 (inactive),-0.455,-0.657,-1.49,-1.33,-2.42,0.589,-0.589,-0.727,-1.99,-0.245,0.716,-0.152,0.191,0.0721,-0.831,-0.74
O=C(NCc1ccccc1)[C@@H]1c2ccccc2C(=O)N(Cc2cc(F)cc(C(F)(F)F)c2)[C@H]1c1ccc(CO)cc1,1.09,0.125,0.519,-0.945 (inactive),0.29,0.243,-0.0881,0.588,-0.0135,0.517,1.44,-0.132,-0.244,-0.174,-0.707,-0.096,0.163,-0.339,1.15,0.258
